Compound activity from PubChem.
CHX counter = affects cycloheximide protein synthesis inhibition readout, counter-screen | AID 2314 | cell reporter, cycloheximide protein synthesis inhibition counterscreen | hit rate 12% among 300,000 | max response, %; in the data active = max response mostly above about 13%, no sharp cut-off; inactive = mostly below about 14%; also: read at 38.3 µM for the half of the compounds with a filed dose; 0% is about no effect
Shiga toxin inh = blocks Shiga toxin action in Vero cells | Vero cells, Shiga toxin protein synthesis inhibition reporter | inhibition, % at 38.7 µM | hit rate 9.2% among 290,000; in the data active = inhibition mostly above about 28%, no sharp cut-off; inactive = mostly below about 43%; also: 0% is about no effect
Pf growth 48h = P. falciparum growth inhibition at 48 hours (one generation); AID 504832; P. falciparum luciferase growth in erythrocytes, 48 h; Potency, µM (top dose mostly 28.7 µM), inactives show top-dose activity change, negative = inhibition, usual class: inhibitors; hit rate 5.9% among 310,000; also: potency is read from the fitted curve at half-maximal effect; % is scaled to controls: 0 for no effect and ±100 for the full control effect
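Growth was read as firefly luciferase luminescence after a 48 h, 37 C, 5% CO2 exposure of compounds to reporter-bearing P. falciparum cultures (0.1% parasitemia, 2% hematocrit final) in Albumax-supplemented RPMI 1640.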
Pf growth 96h = inhibits malaria parasite growth, 96 h; Potency, µM (highest dose often 28.7 µM), for the others: top-dose activity change, negative = inhibition, usual class: inhibitors; hit rate 6.9% among 320,000; P. falciparum luciferase reporter growth, 96 h; AID 504834; also: potency is read from the fitted curve at half-maximal effect; % is scaled to controls: 0 for no effect and ±100 for the full control effect
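Readout is luminescence from an integrated firefly luciferase in P. falciparum. Red cells, 2% hematocrit and 0.05% parasitemia final, were cultured with compound through two parasite generations (96 hours) at 37 C, 5% CO2.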
* = called active by the depositor. Most compounds without a hit are left out; they make up all but 21% or so of the library. Unless noted, calls follow the shape of the dose curve; as a rule, active = well fitted inhibition curve with a large enough effect; inconclusive = small, poorly fitted or top-dose-only effect, or another doubt; inactive = no such curve, though single readings can be large or run the other way.

For CCN(CC)CCC(c1ccc(N(C)C)cc1)c1c(OC)cc(OC)c2c(-c3ccccc3)cc(=O)oc12 (stereo not given) the results were CHX counter -10, Shiga toxin inh -19, Pf growth 48h 8.3µM* and Pf growth 96h 3.7µM*.
For CCOC(=O)C1(Cc2cccc(OC)c2)CCCN(Cc2cnn(C)c2)C1 (stereo not given) the results were CHX counter 1, Shiga toxin inh -10, Pf growth 48h 0% and Pf growth 96h inconclusive.
`O=C(CO/N=C/c1ccccc1O)N1CCc2ccccc21` gave CHX counter -1, Shiga toxin inh 20, Pf growth 48h -2% and Pf growth 96h -7%.
Screening COc1ccccc1N(C)S(=O)(=O)c1ccc(C(=O)Nc2nc(C)cs2)cc1 returned CHX counter 1, Shiga toxin inh 33, Pf growth 48h inconclusive and Pf growth 96h inconclusive.
For Cc1cc(CN(C)C(=O)c2cc(COc3ccc(C)c(C)c3)on2)on1 the results were CHX counter 56*, Shiga toxin inh 64*, Pf growth 48h 25% and Pf growth 96h -25%.
O=C(OCC(=O)N1CCN(c2ccccc2)CC1)c1ccc2ncsc2c1 was read as CHX counter 1, Shiga toxin inh 3 and Pf growth 96h 12µM*.
For COc1ccc(-n2nc(C(=O)NCC(=O)N3CC(C)CC(C)C3)c3ccccc3c2=O)cc1 (stereo not given) the results were CHX counter 0, Shiga toxin inh -4, Pf growth 48h inconclusive and Pf growth 96h -17%.
`CCc1ccc(-c2cc(C)no2)cc1S(=O)(=O)Nc1ccccn1` gave CHX counter -13, Shiga toxin inh -4, Pf growth 48h 18% and Pf growth 96h inconclusive.
Screening CCc1ccccc1N(CC(=O)N1CCCC1)S(C)(=O)=O returned CHX counter 1, Shiga toxin inh -10, Pf growth 48h -2% and Pf growth 96h 10µM*.
Screening FC(F)(F)c1ccccc1NC(=S)NC1CCN(Cc2ccccc2)CC1 returned CHX counter -3, Shiga toxin inh -18, Pf growth 48h inconclusive and Pf growth 96h inconclusive.
Screening COc1cc(/C=C(/C#N)c2ccc(C)cc2)ccc1Oc1ccc([N+](=O)[O-])cn1 returned CHX counter 1, Shiga toxin inh -4, Pf growth 48h inconclusive and Pf growth 96h 5%.
For FC(F)c1nnc2c(Cl)cc(C(F)(F)F)cn12 the results were CHX counter 11, Shiga toxin inh 26, Pf growth 48h 27% and Pf growth 96h 66%.
Screening Cc1cccc(NC(=S)NNC(=O)c2ccco2)c1 returned CHX counter 23*, Shiga toxin inh active, Pf growth 48h 6% and Pf growth 96h 21%.
For Cc1ccc2nc(-c3ccc(N4C(=N)SC5CS(=O)(=O)CC54)cc3)sc2c1 (stereo not given) the results were CHX counter 46*, Shiga toxin inh 126*, Pf growth 48h 46% and Pf growth 96h -14%.
COc1ccccc1NC(=S)NNC(=O)c1cc(C)nn1C was read as CHX counter -3, Shiga toxin inh -12 and Pf growth 96h inconclusive.
Screening CCCOc1ccc(C(=O)N2CCN(Cc3ccc4c(c3)OCO4)CC2)cc1 returned CHX counter 2, Shiga toxin inh 2, Pf growth 48h -1% and Pf growth 96h 265%.
Screening Cc1ccsc1/C=C1\SC(N2CC(C)OC(C)C2)=NC1=O (stereo not given) returned CHX counter 0, Shiga toxin inh -7, Pf growth 48h inconclusive and Pf growth 96h inconclusive.
Screening COc1ccc(C2CC(=O)c3sc(NC(C)=O)nc3C2)cc1 (stereo not given) returned CHX counter 20*, Shiga toxin inh active, Pf growth 48h inconclusive and Pf growth 96h inconclusive.
Screening O=C(Nc1ccc(N2CCCC2)cc1)c1ccc(Cl)cc1Cl returned CHX counter 47*, Shiga toxin inh 47* and Pf growth 96h 42%.
For O=C(COC(=O)CCSc1ccc(Cl)cc1)NCc1ccco1 the results were CHX counter 19*, Shiga toxin inh 53, Pf growth 48h 43% and Pf growth 96h 44%.
For CCn1c(-c2cc(-c3ccc(C)c(C)c3)nc3ccccc23)n[nH]c1=S the results were CHX counter 26*, Shiga toxin inh 81*, Pf growth 48h 4.1µM* and Pf growth 96h 3.7µM*.
For CC(C)c1ccc(C(=O)OCC(=O)NC2CCCC2)cc1 the results were CHX counter 27*, Shiga toxin inh 31, Pf growth 48h 35% and Pf growth 96h 42%.
`COCCSc1nnc(NS(=O)(=O)Cc2ccccc2)s1` gave CHX counter 2, Shiga toxin inh 6, Pf growth 48h 3% and Pf growth 96h -6%.
